About 79,000 compounds went through this panel and 15% of them were active in at least one assay; those are over-represented in the sample as a whole. A number with no mark means an inactive call. Cut-off read from the data, not from the text of the source: active = growth inhibition above about 70%; inactive = the rest. Where a SMILES comes first, the peptide text is derived from it. [ ]: non-standard residue; d: D form. Hpg = N[CH](C(=O)O)c1ccc(O)cc1

The nature of the assay: NCI Yeast Anticancer Drug Screen. Data for the sgs1 mgt1 strain (AID 161).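 Note: 0% = growth of cultures given vehicle only.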 Conditions: S. cerevisiae sgs1 mgt1 strain, at 50.0 µM, hits give high values. The method, then: Growth inhibition of yeast strains with defined genetic alterations is measured as a screen for potential anti-cancer activity. Selected strains with alterations in DNA damage repair or cell cycle control were exposed to compounds and growth inhibition was measured relative to vehicle treated controls. The strain used in this assay is sgs1 mgt1
`CC1(C)CNC(C)(C)CN1`: the growth inhibition is 4.35%.
As for `[N-]=[N+]=NC1CCOC(n2cnc3c(N)ncnc32)C1O` (stereo not given), the growth inhibition is 5.55%.
Consider `CCCCCC/C=N\OC(N)=O`, for which the growth inhibition was -4.9%.
Regarding `CC(=O)OCC1OC(n2nc(C#N)c(C#N)n2)C(OC(C)=O)C1OC(C)=O` (stereo not given), the growth inhibition is 3.15%.
Regarding `NC(=O)/N=C/NC(N)=O`, the growth inhibition was 21.8%.
Regarding `CC(C)(C)C(N)=O`, the growth inhibition is 4.35%.
Regarding `N=c1ccn(CC(O)COc2ccccc2)cc1` (stereo not given), the growth inhibition was -5.95%.
The same measure for `CCCCN(CCOc1ccnc(=O)[nH]1)CC(C)C`: -3.2%; for `COc1ccc2c3ccc4c(c3n(C)c2c1)C(=O)c1ccccc1C4=O`: -53%; for `CC(=O)C(CCCCCCCCCCC(C(C)=O)C(C)=O)C(C)=O`: -5.05%.
Take `CCCCOc1ccc(C(=O)C(C(c2ccccc2)N2CCOCC2)N2CCOCC2)cc1` (stereo not given): the growth inhibition was -9.4%.
Regarding `N#Cc1c(C(=O)NN)c2c(-c3ccc4ccccc4c3)n[nH]c(=O)c2[nH]c1=O`, the growth inhibition is 30.4%.
For the compound `CCOC(=O)C1CCCC1S(=O)(=O)c1ccc(C)cc1` (stereo not given), the growth inhibition was -27.4%.
Consider `CCOP(=O)(c1ccccc1)C(C)C` (stereo not given), for which the growth inhibition is -1.7%.
On to `CC(C)(O)CCC(C)(C)O`, for which the growth inhibition is 41.9%.
For the compound `CC(=O)Nc1ccc(OC(=O)Nc2ccc(C)c(NC(=O)Oc3ccc(NC(C)=O)cc3)c2)cc1`, the growth inhibition was 6.15%.
As for `N#CC1CCCC(CBr)C1` (stereo not given), the figure is -20.5%; as for `O=c1[nH]cnc2c1CN(c1ccc(Cl)cc1)C2`, -11.3%; as for `CCOc1ccc(N=Nc2c(C)nn(C(N)=S)c2OCC)cc1`, 11.6%.
Consider `c1ccc(Cn2cccc2N=Nc2ccccc2)cc1`, for which the growth inhibition was 6.55%.
The same measure for `OC1C2CCC3C2CC(C(O)(c2ccccc2)c2ccccc2)C13` (stereo not given): -8.75%; for `COC(=O)N/N=C(/CC1(O)C(=O)Nc2ccc([N+](=O)[O-])cc21)c1ccccc1` (stereo not given): 36.5%; for `CCCC(F)C(=O)OCC` (stereo not given): 5.4%.
Consider `COc1cc(C=O)cc(OC)c1`, for which the growth inhibition was -20.4%.
With `O=C(CCc1ccc(O)c(O)c1)NCCc1cc(O)cc(O)c1`, the growth inhibition is -26.8%.
Regarding `CCN(CC)C(=O)COc1ccc(Cl)cc1C(C)C`, the growth inhibition is 1.35%.
Regarding `CN(C)CCCn1cnc2cc(Cl)c(Cl)cc21`, the growth inhibition is -21%.
As for `N#CCCC(CC#N)N1CCN(C(CC#N)CCC#N)CC1` (stereo not given), the growth inhibition is -11.8%.
Take `C=CS(=O)(=O)CCCCCCCCCCCCCCCCCC`: the growth inhibition is -18.4%.
As for `CC(C)CC(N)C(=O)NC(C(=O)O)c1ccc(O)cc1` (stereo not given) (H-Leu-[Hpg]-OH; configuration not given here), the figure is 3.4%; as for `CC(C)c1cc(CN(C)C)c(O)c(C(C)(C)C)c1`, -43.5%; as for `O=C1/C(=C/c2cccc3ccccc23)Cc2ccccc21`, -11.6%.
Take `Cc1ccc(NC(=O)OCCOc2c(C(C)C)cccc2C(C)C)c([N+](=O)[O-])c1`: the growth inhibition is 8.55%.
On to `CC1CCC(C(C)C)C(OC(=O)c2ccccc2O)C1` (stereo not given), for which the growth inhibition was -11.3%.
Take `O=c1c(Cl)c(Cl)cnn1CCc1ccncc1`: the growth inhibition is -19.6%.
As for `C=CCNc1nc2c(s1)CCc1cc(OC)c(OC)cc1-2`, the figure is 12%; as for `C=Cc1cc2c(cc1O)CC[C@@H]1[C@@H]2CC[C@]2(C)[C@@H](O)CC[C@@H]12`, 36.8%; as for `CC(C)c1ccc(/C=C2/C=C(c3ccc4ccccc4c3)OC2=O)cc1`, -31.8%.
As to `CCOC(=O)C(N)C(O)c1ccncc1` (stereo not given), the growth inhibition was -4.25%.
Turning to `Nc1nc(SC2CCCCC2)nc2c1ncn2C1OC(CO)C(O)C1O` (stereo not given), the growth inhibition was -8.15%.
